An excerpt weighted towards active compounds, which were near 4.3% of everything screened.
BoNT A protease – BoNT/A light chain protease inhibitors, primary screen, biochemical, flow cytometry, MLPCN library; Botulinum neurotoxin type A light chain protease (Clostridium botulinum A str. ATCC 3502); AID 588499, 2011; multiplex microsphere protease substrate cleavage; 360,000 tested, 0.17% active; inhibition, % at 10 µM
PfHsp40 rescue – rescue of yeast from PfHsp40 toxicity, primary screen, S. cerevisiae, ATP luminescence; S. cerevisiae expressing PfHsp40, growth rescue; growth rescue, % at 12.5 µM; 340,000 tested, 0.68% active; AID 504582, 2011; in the data active means growth rescue above about 28%, passing the limit was not always enough; inconclusive means no clear call, values can overlap the other calls;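 further: yeast W303a lacking pdr1 and pdr3 grown in galactose medium; growth measured after three days at 30 °C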
BoNT F protease – BoNT/F light chain protease inhibitors, primary screen, biochemical, flow cytometry, MLPCN library | Botulinum neurotoxin type F light chain protease (Clostridium botulinum) | Multiplex microsphere protease cleavage assay | inhibition, % at 10 µM | 360,000 tested, 0.22% active | AID 588497, 2011; in the data active means inhibition above about 35%, passing the limit was not always enough; inconclusive means no clear call, values can overlap the other calls
MazF activator – activators of E. coli MazEF toxin-antitoxin RNase, primary screen, biochemical, fluorescence, uHTS | FAM/BHQ RNA-DNA oligo cleavage fluorescence, 5 h | Endoribonuclease toxin MazF (Escherichia coli (strain K12)), P0AE70 | AID 504720, 2011 | 350,000 tested, 0.32% active | activation, % at 20 µM; in the data active means activation above about 50%
Target sequence (P0AE70 whole entry, looked up): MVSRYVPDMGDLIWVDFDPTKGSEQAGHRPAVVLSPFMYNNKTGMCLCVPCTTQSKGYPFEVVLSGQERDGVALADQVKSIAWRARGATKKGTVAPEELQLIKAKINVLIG
Autofluor counter – compound fluorescence in toxin protease inhibitor counterscreen; compound autofluorescence counterscreen, microsphere flow cytometry; active compounds read high; fluorescence intensity (test concentration not listed); 360,000 tested, 3.1% active; AID 624483; in the data active means fluorescence intensity above about 16000; inconclusive means no clear call, values can overlap the other calls
Anthrax LF inh2 – Bacillus anthracis LF protease inhibitors, primary screen, biochemical, multiplex microsphere, MLPCN library | Lethal factor (Bacillus anthracis), P15917 | multiplex microsphere protease cleavage assay | inhibition, % at 10 µM | 360,000 tested, 0.12% active | AID 588501, 2011
Large screens that a line does not name were inactive. Unless noted, no stated cut-off is given here; in the data, active means inhibition above about 30%; inconclusive means no clear call, values can overlap the other calls; inactive means below that.

CS(=O)(=O)Nc1ccc(S(=O)(=O)NCCc2ccccc2)cc1	Autofluor counter 24049
CCOC(=O)N1CCC(NC(=O)c2ccccc2C(=O)O)CC1	BoNT A protease inconclusive, BoNT F protease inconclusive
CCc1nc(SCC(=O)N2CCN(c3ccccc3)CC2)c2oc3ccccc3c2n1	Autofluor counter 17485
CN1CCS/C1=C/C=C1/SC(=S)N(Cc2ccccc2)C1=O	none
COc1ccc(Cn2c(=O)c3[nH]cnc3n(-c3ccc(C)cc3)c2=O)cc1	BoNT A protease inconclusive, BoNT F protease inconclusive
O=C1CCC(C(=O)Nc2cc(C(F)(F)F)ccc2-n2cncn2)=NN1	none (no result: BoNT A protease, BoNT F protease, Autofluor counter, Anthrax LF inh2)
Oc1ccc(Br)cc1-c1nc2cnccn2c1NC1CCCCC1	PfHsp40 rescue 94
O=C(CCN1C(=O)/C(=C/C=C/c2ccccc2)SC1=S)Nc1nc2ccccc2s1	BoNT A protease 56
Cc1ccc(N(Cc2cc(=O)[nH]c3ccccc23)C(=O)c2ccco2)cc1	Autofluor counter 23679
C[C@H](CO)N1C[C@H](C)[C@@H](CN(C)Cc2cncnc2)Oc2cc(Br)ccc2S1(=O)=O	none (no result: PfHsp40 rescue)
O=C(C1c2ccccc2C(=O)N2CCc3ccccc3C12)N1CCC2(CC1)OCCO2 (stereo unspecified)	none
CC(=O)NCC(=O)OCC(=O)c1ccc(C)c(C)c1	none
Oc1ccc(N=Nc2ccc3c(c2)OCCO3)c2cccnc12	PfHsp40 rescue 267.7
CCCN1CCN(C(=O)Nc2ccc(C(=O)OCC)cc2)CC1	Autofluor counter 20252
O=C(/C=C/c1ccccc1)N1CCCN(C(=O)/C=C/c2ccccc2)CC1	Autofluor counter 20323
COc1ccc(Cl)cc1NC(=O)CN(C)C(=O)c1cn(-c2ccccc2)nc1-c1cccnc1	Autofluor counter inconclusive
Cn1c(=O)c(-c2cc(=O)[nH][nH]2)c(O)c2ccccc21	PfHsp40 rescue 47.1
CCC(=NCCc1c[nH]c2ccccc12)c1c(O)n(C)c(=O)n(C)c1=O	Autofluor counter 22284
CN(C)Cc1nnnn1-c1cccc(-n2nnnc2CN(C)C)c1	none
O=c1c2cc([N+](=O)[O-])ccc2sn1-c1ccccc1	none (no result: PfHsp40 rescue)
COC(=O)c1c(NC(=O)CSc2nnnn2-c2ccccc2)sc2c1CCC(C(C)(C)C)C2 (stereo unspecified)	Autofluor counter 23374
O=C1COc2cc(S(=O)(=O)CCC(=O)N3CCCCC3)c(Cl)cc2N1	none
COn1c(=S)[nH]c2ccccc2c1=O	BoNT A protease inconclusive, Autofluor counter 22258
CC(=O)c1c(C(C)=O)c(C)n(-c2ccc(C(=O)O)cc2)c1C	none
Oc1ccc2oc3c(c2c1/C=N/n1cnnc1)CCCC3	BoNT A protease inconclusive, Autofluor counter 21898
Cc1oc(C)c2c(=O)ccc3c(c12)OC(N)=C(C#N)C3c1ccccc1 (stereo unspecified)	MazF activator 105.5
COC(=O)c1ccc(CNC(=O)COC(=O)c2cccs2)cc1	none
CCN(CC)Cc1cc(Nc2ccnc3cc(Cl)ccc23)ccc1O	none
Cc1cccc(C2N=C(N)Nc3nc4ccccc4n32)c1 (stereo unspecified)	BoNT A protease inconclusive, BoNT F protease inconclusive
Cc1cccc(C(=O)Nc2ccccc2C(=O)NCc2ccco2)c1	Autofluor counter inconclusive
O=C(c1cccnc1)N1CCCc2ccccc21	Autofluor counter 20718
CN1CCN(c2ccc(NC(=O)c3ccc(-c4ccc(Cl)cc4)o3)cc2)CC1	none
O=S1(=O)NC(=NCc2ccccc2)c2ccccc21	BoNT A protease inconclusive, Autofluor counter 19517
S=c1[nH]nc(CSc2nc3ccccc3s2)n1Cc1ccccc1	none
C=CCSC1=N/C(=C\c2cc(OC)c3c(c2)OCO3)C(=O)S1	MazF activator 517.5
